# Measurements: paper PMC7862700, “An all-to-all approach to the identification of sequence-specific readers for epigenetic DNA modifications on cytosine”
# How the values were obtained:
# Assay in all cases: DAPPL (digital affinity profiling via proximity ligation, sequencing); 10 mM Tris-HCl pH 7.5, 50 mM NaCl, 1 mM DTT, 4% glycerol, room temperature, 30 min; GST-TFs on glutathione beads, 16-mer random dsDNA library, 0.1% formaldehyde crosslink after washing; high values mean tight binding
# [1] = target: T1, FLI1 (Homo sapiens, UniProt Q01543 1-452); conditions: protein: recombinant; tags: N-terminal GST; dsDNA, one strand shown
# T1 sequence: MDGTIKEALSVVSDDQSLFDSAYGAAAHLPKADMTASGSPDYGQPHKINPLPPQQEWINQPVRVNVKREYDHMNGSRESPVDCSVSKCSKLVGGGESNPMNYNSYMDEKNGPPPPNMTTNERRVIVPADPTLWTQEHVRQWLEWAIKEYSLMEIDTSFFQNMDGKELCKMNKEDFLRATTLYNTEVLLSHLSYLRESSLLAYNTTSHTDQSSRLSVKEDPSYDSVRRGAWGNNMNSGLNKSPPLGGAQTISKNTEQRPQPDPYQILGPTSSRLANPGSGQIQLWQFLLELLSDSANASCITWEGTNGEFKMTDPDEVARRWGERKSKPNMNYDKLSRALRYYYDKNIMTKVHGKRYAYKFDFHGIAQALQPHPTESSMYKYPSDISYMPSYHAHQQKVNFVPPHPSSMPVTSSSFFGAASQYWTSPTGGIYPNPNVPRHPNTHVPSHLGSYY
# In short: (§1)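 Binding signal is defined as a hexamer's read frequency for one factor over its frequency for the tag-only sample. To obtain reads, GST-fused human transcription factors were expressed in yeast, captured on glutathione beads, barcoded with DNA and pooled with that sample. Pools met 200 nmole of a 16-mer random double-stranded DNA library in Tris/NaCl/DTT/glycerol buffer for 30 min at room temperature before washing, 0.1% formaldehyde crosslinking, proximity ligation (BsaI/T4 ligase, 1 h, 37 °C), PCR and Illumina NextSeq500 sequencing.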
# [2] = target: T2, ELK1 (Homo sapiens, UniProt P19419 1-428); conditions: protein: recombinant; tags: N-terminal GST; dsDNA, one strand shown
# T2 sequence: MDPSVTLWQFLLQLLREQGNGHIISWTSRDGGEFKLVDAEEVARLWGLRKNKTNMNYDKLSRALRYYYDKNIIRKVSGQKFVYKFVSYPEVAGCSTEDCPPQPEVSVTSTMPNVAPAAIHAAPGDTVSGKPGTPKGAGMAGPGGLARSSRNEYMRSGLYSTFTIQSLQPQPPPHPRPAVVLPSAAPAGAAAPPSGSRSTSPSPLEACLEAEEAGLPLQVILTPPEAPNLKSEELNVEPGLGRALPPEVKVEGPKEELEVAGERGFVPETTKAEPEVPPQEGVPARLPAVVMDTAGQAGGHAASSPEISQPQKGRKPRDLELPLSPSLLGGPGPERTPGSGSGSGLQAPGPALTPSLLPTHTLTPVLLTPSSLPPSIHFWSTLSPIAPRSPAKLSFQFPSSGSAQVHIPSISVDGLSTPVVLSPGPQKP
# In short: as §1
# [3] = target: T3, GABPA (Homo sapiens, UniProt Q06546 1-454); conditions: protein: recombinant; tags: N-terminal GST; dsDNA, one strand shown
# T3 sequence: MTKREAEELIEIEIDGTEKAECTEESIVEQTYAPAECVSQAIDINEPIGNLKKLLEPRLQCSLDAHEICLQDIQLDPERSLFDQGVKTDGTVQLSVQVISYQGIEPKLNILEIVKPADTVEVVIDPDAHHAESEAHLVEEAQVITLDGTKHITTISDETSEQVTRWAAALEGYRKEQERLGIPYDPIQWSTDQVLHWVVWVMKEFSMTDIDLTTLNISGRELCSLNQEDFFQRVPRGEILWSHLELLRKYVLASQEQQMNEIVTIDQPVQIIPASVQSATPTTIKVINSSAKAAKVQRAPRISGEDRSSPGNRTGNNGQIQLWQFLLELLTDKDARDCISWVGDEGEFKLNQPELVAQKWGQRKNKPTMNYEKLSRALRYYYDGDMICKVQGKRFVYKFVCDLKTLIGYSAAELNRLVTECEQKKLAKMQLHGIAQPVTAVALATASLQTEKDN
# In short: as §1
# [4] = target: T4, ERG (Homo sapiens, UniProt P11308 1-479); conditions: protein: recombinant; tags: N-terminal GST; dsDNA, one strand shown
# T4 sequence: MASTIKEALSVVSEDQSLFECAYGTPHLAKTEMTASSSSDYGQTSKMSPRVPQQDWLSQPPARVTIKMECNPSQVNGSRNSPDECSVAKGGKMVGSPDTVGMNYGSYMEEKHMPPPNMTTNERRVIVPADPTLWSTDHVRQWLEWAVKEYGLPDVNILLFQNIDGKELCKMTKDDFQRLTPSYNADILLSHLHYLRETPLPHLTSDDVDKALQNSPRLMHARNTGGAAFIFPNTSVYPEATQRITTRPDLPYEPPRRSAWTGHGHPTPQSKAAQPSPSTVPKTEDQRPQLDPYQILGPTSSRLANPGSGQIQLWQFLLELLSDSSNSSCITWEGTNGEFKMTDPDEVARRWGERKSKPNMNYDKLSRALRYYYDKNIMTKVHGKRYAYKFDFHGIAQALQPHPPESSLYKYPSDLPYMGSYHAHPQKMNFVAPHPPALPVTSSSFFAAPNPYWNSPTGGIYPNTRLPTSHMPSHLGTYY
# In short: as §1
# [5] = target: ELF1 (Homo sapiens, UniProt P32519 1-619); conditions: protein: recombinant; tags: N-terminal GST; dsDNA, one strand shown
# In short: as §1
# [6] = target: T5, EHF (Homo sapiens, UniProt Q9NZC4 1-300); conditions: protein: recombinant; tags: N-terminal GST; dsDNA, one strand shown
# T5 sequence: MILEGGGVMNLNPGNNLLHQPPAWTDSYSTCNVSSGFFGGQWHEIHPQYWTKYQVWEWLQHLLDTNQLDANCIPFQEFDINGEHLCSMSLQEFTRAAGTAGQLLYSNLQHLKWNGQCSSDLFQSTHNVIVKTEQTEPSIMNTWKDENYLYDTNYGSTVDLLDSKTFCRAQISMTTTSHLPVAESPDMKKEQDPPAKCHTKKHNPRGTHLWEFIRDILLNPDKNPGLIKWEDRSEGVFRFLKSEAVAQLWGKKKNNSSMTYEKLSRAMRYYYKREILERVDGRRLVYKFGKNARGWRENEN
# In short: as §1
# [7] = target: SPI1 (Homo sapiens, UniProt P17947 1-270); conditions: protein: recombinant; tags: N-terminal GST; dsDNA, one strand shown
# In short: as §1
# [8] = target: SPIB (Homo sapiens, UniProt Q01892 1-262); conditions: protein: recombinant; tags: N-terminal GST; dsDNA, one strand shown
# In short: as §1
# [9] = target: T6, ELK3 (Homo sapiens, UniProt P41970 1-407); conditions: protein: recombinant; tags: N-terminal GST; dsDNA, one strand shown
# T6 sequence: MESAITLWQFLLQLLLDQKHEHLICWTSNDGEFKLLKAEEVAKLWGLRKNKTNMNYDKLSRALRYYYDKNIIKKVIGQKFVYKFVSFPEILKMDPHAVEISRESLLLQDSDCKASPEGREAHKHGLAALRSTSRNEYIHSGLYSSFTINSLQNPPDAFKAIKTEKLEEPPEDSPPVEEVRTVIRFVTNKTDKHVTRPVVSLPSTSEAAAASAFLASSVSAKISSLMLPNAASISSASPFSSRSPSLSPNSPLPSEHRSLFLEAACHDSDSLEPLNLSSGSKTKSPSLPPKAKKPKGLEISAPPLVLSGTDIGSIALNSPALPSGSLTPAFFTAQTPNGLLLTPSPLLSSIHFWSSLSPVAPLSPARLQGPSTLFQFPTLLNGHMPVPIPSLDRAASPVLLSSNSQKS
# In short: as §1
# [10] = target: T7, FEV (Homo sapiens, UniProt Q99581 1-238); conditions: protein: recombinant; tags: N-terminal GST; dsDNA, one strand shown
# T7 sequence: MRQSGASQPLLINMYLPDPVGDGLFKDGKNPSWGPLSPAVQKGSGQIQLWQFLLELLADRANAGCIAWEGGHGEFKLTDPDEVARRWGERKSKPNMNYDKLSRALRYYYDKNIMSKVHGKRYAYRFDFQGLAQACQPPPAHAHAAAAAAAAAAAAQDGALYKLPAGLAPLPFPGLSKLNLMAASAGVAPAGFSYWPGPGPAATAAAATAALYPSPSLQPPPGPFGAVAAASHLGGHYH
# In short: as §1
# [11] = target: ETV5 (Homo sapiens, UniProt P41161 1-510); conditions: protein: recombinant; tags: N-terminal GST; dsDNA, one strand shown
# In short: as §1
# [12] = target: HSF1 (Homo sapiens, UniProt Q00613 1-529); conditions: protein: recombinant; tags: N-terminal GST; chain copies: 3; dsDNA, one strand shown
# In short: as §1
# [13] = target: T8, SPIC (Homo sapiens, UniProt Q8N5J4 1-248); conditions: protein: recombinant; tags: N-terminal GST; dsDNA, one strand shown
# T8 sequence: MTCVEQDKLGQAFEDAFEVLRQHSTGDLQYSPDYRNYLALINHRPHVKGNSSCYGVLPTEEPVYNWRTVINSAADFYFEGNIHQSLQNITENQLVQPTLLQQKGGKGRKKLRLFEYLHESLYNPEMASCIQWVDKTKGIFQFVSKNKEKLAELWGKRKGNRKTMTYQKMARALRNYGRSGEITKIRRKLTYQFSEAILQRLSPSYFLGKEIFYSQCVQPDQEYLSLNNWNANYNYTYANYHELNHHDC
# In short: as §1
# [14] = target: ELF4 (Homo sapiens, UniProt Q99607 1-663); conditions: protein: recombinant; tags: N-terminal GST; dsDNA, one strand shown
# In short: as §1
# [15] = target: T9, ELK4 (Homo sapiens, UniProt P28324-2 1-405); conditions: protein: recombinant; tags: N-terminal GST; dsDNA, one strand shown
# T9 sequence: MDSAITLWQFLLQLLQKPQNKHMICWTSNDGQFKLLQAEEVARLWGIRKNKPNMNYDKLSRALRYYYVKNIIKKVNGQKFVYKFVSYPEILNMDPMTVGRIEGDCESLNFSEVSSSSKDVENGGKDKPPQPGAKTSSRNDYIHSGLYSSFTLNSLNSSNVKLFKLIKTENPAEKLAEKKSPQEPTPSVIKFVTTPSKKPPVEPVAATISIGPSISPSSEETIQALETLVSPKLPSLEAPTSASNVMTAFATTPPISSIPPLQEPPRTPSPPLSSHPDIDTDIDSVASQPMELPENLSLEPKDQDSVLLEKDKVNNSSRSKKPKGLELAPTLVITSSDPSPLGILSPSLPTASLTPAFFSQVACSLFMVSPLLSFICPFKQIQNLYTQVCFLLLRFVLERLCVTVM
# In short: as §1
# [16] = target: T10, ETV2 (Homo sapiens, UniProt O00321 1-342); conditions: protein: recombinant; tags: N-terminal GST; dsDNA, one strand shown
# T10 sequence: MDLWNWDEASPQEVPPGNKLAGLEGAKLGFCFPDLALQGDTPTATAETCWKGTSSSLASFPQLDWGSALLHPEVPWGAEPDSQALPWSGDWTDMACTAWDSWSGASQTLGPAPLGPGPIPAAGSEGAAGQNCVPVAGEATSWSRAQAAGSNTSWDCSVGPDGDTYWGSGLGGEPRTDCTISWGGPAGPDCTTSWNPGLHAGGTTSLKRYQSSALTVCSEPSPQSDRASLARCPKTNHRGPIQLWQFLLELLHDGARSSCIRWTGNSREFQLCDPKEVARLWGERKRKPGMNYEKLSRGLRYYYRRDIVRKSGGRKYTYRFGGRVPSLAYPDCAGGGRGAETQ
# In short: as §1
# [17] = target: CRX (Homo sapiens, UniProt O43186 1-299); conditions: protein: recombinant; tags: N-terminal GST; dsDNA, one strand shown
# In short: as §1
# [18] = target: ETV1 (Homo sapiens, UniProt P50549 1-477); conditions: protein: recombinant; tags: N-terminal GST; dsDNA, one strand shown
# In short: as §1
# Chain of ETV1 (P50549 whole entry): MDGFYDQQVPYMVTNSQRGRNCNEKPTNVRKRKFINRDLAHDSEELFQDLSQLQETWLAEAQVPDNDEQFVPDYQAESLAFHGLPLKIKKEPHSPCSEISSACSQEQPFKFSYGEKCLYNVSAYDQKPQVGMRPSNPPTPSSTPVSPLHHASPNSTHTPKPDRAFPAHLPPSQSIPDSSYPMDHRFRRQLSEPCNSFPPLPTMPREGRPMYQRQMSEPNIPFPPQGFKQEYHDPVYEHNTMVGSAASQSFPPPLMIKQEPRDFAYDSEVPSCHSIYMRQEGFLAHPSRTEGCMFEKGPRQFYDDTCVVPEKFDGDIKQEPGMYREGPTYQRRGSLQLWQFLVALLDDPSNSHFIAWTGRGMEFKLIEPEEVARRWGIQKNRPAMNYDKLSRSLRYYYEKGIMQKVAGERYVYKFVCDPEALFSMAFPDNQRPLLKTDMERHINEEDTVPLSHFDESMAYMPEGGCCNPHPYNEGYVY
# Chain of ELF4 (Q99607 whole entry): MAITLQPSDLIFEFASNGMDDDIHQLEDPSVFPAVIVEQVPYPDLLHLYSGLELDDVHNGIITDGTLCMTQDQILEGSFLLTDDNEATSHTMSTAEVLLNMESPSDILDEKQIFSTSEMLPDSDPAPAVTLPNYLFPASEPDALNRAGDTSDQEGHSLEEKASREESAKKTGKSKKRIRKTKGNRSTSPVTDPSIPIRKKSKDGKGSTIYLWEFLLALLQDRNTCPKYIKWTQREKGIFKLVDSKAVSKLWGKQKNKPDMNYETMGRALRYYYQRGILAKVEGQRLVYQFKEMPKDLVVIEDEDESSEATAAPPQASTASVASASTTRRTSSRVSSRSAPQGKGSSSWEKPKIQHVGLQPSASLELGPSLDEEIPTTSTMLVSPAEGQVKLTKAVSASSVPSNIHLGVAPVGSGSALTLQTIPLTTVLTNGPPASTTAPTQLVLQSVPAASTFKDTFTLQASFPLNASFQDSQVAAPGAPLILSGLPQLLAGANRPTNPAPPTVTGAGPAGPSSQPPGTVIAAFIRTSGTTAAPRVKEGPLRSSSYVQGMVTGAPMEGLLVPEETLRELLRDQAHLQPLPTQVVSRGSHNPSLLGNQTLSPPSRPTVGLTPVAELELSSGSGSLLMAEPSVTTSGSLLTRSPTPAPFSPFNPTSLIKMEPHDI
# Chain of HSF1 (Q00613 whole entry): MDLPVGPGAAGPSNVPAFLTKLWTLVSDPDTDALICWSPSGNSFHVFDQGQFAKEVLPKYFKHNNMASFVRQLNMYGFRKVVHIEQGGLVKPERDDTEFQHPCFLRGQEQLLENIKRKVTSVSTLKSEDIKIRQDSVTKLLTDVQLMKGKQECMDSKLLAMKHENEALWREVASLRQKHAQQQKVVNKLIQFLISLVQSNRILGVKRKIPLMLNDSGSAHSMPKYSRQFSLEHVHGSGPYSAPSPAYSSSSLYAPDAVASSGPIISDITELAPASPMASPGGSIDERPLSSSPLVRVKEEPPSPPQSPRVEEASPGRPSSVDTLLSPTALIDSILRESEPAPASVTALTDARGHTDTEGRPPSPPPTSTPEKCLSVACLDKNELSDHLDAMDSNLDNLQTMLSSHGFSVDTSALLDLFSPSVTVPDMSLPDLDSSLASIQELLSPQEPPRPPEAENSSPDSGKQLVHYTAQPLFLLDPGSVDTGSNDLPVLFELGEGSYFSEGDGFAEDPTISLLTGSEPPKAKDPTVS
# Chain of CRX (O43186 whole entry): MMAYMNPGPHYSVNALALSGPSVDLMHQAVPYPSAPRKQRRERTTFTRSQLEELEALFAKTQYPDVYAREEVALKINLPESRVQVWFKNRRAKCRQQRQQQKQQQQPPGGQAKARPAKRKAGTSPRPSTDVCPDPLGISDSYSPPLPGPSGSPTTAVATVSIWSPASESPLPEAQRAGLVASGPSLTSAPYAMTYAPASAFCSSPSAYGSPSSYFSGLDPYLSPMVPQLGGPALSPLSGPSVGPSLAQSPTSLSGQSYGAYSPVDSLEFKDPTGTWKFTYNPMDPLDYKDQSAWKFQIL
# Chain of ELF1 (P32519 whole entry): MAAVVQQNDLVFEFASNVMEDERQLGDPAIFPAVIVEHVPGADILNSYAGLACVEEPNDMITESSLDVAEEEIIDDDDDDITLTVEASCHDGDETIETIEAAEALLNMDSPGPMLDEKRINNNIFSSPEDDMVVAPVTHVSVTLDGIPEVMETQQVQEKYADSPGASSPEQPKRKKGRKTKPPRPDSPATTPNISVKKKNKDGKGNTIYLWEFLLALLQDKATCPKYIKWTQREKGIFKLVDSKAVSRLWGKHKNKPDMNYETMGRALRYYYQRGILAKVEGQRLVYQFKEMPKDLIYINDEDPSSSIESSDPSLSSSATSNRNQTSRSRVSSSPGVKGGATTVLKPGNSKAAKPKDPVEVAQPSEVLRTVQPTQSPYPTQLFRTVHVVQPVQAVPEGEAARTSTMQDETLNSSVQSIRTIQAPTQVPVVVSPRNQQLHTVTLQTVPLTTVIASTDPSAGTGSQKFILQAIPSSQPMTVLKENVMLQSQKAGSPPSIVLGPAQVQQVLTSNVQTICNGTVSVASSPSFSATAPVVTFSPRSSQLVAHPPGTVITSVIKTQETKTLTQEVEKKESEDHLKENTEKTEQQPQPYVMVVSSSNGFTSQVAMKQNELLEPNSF
# Chain of SPIB (Q01892 whole entry): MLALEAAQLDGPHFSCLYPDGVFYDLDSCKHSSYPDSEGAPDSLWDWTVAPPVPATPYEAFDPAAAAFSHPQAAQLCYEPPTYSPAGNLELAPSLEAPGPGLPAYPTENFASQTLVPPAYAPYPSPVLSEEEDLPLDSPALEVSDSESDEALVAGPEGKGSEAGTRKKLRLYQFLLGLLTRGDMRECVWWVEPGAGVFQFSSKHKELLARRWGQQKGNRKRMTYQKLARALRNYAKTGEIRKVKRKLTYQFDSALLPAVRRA
# Chain of ETV5 (P41161 whole entry): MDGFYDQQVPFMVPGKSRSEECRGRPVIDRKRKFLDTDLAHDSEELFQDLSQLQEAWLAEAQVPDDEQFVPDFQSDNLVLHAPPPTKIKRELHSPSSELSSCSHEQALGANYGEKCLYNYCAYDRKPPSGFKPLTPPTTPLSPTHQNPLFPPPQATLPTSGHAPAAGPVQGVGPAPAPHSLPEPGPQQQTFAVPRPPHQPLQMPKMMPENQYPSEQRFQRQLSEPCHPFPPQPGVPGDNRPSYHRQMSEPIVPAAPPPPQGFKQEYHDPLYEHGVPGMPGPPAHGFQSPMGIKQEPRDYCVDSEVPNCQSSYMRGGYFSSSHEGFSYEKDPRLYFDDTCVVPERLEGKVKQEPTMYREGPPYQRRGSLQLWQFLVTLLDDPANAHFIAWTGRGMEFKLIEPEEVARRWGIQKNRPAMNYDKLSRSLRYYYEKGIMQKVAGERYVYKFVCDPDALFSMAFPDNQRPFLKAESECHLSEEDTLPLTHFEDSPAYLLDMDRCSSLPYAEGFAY
sequence,measurement,setting,value
ATTCAG,binding signal,[1],"1.02 fold enrichment (6-mer frequency, TF over GST control)"
same,binding signal,[2],"1.11 fold enrichment (6-mer frequency, TF over GST control)"
same,binding signal,[3],"1.17 fold enrichment (6-mer frequency, TF over GST control)"
same,binding signal,[4],"1.14 fold enrichment (6-mer frequency, TF over GST control)"
same,binding signal,[5],"1.09 fold enrichment (6-mer frequency, TF over GST control)"
same,binding signal,[6],"1.1 fold enrichment (6-mer frequency, TF over GST control)"
same,binding signal,[7],"1.16 fold enrichment (6-mer frequency, TF over GST control)"
same,binding signal,[8],"1.02 fold enrichment (6-mer frequency, TF over GST control)"
same,binding signal,[9],"1.16 fold enrichment (6-mer frequency, TF over GST control)"
same,binding signal,[10],"1.03 fold enrichment (6-mer frequency, TF over GST control)"
same,binding signal,[11],"1.1 fold enrichment (6-mer frequency, TF over GST control)"
same,binding signal,[12],"1.17 fold enrichment (6-mer frequency, TF over GST control)"
same,binding signal,[13],"1.17 fold enrichment (6-mer frequency, TF over GST control)"
same,binding signal,[14],"1.13 fold enrichment (6-mer frequency, TF over GST control)"
same,binding signal,[15],"1.08 fold enrichment (6-mer frequency, TF over GST control)"
same,binding signal,[16],"1.02 fold enrichment (6-mer frequency, TF over GST control)"
same,binding signal,[17],"1.07 fold enrichment (6-mer frequency, TF over GST control)"
same,binding signal,[18],"1.07 fold enrichment (6-mer frequency, TF over GST control)"
